For some assays here: Measured potencies and affinities stand elsewhere.
How the values were obtained:
Parameters in all cases: scale not given: direction of the effect not stated beside the values
[1] = molecular target: Protein translocase subunit SecA (Escherichia coli (strain K12)) (UniProt P10408); experiment: Assay to Identify E. coli SecA ATPase Inhibitors; type: functional; details: 30 µM
[2] = molecular target: T1, Ubiquitin-activating enzyme e1, putative (Leishmania donovani (strain BPK282A1)) (UniProt E9BSI1); experiment: Leishmania donovani Ubiquitin Activating Enzyme (LdE1); type: functional; details: 30 µM
T1 sequence (whole entry): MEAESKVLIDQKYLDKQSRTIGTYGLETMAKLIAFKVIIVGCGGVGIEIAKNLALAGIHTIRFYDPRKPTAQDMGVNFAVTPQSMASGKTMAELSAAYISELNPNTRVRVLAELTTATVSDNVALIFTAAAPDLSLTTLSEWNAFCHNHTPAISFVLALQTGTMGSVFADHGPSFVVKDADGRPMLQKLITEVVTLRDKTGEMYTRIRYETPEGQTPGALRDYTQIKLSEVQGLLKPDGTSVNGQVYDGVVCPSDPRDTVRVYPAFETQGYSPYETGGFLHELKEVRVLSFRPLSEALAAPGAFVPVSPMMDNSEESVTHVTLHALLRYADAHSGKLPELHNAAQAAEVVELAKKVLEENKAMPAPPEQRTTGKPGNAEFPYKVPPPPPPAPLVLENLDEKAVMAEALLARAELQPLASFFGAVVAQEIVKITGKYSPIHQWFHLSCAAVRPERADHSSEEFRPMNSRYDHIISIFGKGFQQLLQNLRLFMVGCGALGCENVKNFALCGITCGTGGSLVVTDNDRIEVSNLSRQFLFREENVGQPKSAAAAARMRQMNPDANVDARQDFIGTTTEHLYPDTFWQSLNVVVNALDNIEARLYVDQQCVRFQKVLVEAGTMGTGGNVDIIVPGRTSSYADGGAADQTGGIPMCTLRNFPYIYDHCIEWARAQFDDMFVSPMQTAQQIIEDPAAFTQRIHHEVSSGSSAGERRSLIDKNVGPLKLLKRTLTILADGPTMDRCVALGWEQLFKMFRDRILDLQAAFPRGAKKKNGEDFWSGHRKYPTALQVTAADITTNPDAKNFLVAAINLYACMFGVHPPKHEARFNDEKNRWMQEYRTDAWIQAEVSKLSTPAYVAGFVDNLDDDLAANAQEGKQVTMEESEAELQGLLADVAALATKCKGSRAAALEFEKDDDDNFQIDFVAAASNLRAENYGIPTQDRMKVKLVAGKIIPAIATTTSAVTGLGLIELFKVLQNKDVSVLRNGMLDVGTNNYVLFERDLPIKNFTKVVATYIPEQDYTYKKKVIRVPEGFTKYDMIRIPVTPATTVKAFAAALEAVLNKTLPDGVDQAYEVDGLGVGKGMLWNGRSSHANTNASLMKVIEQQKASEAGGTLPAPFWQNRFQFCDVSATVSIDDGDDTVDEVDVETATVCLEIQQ

[3] = molecular target: AMP-activated protein kinase, AMPK (Homo sapiens) (UniProt P54646+O43741+P54619+Q9UGJ0+Q9Y478+Q13131+Q9UGI9); experiment: AMP-dependent Kinase enzyme assay. An in vitro enzyme assay that detects ADP turnover that is directly proportional to AMPK activity. This uses naive AMPK that is activated during the assay with MK-8722; type: functional; details: 30 µM
[4] = molecular target: Sialic acid-binding Ig-like lectin 9 (Homo sapiens) (UniProt Q9Y336); experiment: Hs-Siglec9 ALPHAscreen SOP 20170721; details: 10 µM
Sequence of Sialic acid-binding Ig-like lectin 9 (Homo sapiens) (Q9Y336 whole entry): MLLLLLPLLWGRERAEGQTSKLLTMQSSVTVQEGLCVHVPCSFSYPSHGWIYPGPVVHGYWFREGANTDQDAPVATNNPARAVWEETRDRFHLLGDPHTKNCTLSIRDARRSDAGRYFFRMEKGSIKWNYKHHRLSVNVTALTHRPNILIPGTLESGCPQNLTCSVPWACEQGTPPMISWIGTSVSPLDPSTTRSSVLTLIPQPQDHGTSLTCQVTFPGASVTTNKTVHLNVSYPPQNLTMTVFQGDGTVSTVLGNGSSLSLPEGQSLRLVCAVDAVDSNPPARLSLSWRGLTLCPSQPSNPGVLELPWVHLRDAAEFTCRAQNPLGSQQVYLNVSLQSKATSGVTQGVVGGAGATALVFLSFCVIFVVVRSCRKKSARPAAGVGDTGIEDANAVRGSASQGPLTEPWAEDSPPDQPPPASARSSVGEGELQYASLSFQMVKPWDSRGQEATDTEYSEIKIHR

Trypanosoma cruzi = experiment: Trypanosoma cruzi phosphomannomutase and mannose-1-phosphate guanylyltransferase assay; type: functional; details: 10 µM
[5] = molecular target: T2, Arginase-2, mitochondrial (Homo sapiens) (UniProt P78540); experiment: in vitro enzyme assay to detect the production of urea directly proportional to the activity of Arginase II; type: functional; details: 33.3 µM; further: in the data most compounds retested in dose-response had high values
T2 sequence (whole entry): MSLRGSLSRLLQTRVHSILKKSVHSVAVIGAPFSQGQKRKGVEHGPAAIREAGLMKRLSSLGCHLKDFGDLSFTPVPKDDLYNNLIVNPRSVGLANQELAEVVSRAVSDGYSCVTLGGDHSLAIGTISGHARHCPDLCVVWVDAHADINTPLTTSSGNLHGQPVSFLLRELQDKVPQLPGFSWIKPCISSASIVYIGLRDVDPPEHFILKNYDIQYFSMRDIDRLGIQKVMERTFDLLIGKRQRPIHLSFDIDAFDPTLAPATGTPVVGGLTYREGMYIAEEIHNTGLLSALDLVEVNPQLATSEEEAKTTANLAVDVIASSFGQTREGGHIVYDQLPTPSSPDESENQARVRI

[6] = molecular target: T3, Proteasome subunit beta (Trypanosoma cruzi) (UniProt O96673); experiment: Trypanosoma cruzi proteasome chymotrypsin-like activity (TcProtChymo) assay.; further: in the data most compounds retested in dose-response had high values; type: functional; details: 9.37 µM
T3 sequence (whole entry): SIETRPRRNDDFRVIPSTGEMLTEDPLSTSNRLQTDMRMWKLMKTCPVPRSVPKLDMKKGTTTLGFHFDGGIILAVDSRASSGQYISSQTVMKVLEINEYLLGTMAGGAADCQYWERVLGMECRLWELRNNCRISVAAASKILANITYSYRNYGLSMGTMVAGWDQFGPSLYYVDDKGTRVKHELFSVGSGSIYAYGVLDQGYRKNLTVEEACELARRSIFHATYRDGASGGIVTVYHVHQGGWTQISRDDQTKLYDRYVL

Homo sapiens = species: Homo sapiens; experiment: To identify inhibition of the IFN signalling (Jak-Stat) pathway via expression of an eGFP reporter gene under the control of an IFN-stimulated response element (ISRE) containing MxA promoter.; type: functional; details: 30 µM
[7] = molecular target: T4, Tyrosyl-tRNA synthetase, putative (Trypanosoma cruzi (strain CL Brener)) (UniProt Q4DSP6); experiment: Trypanosoma cruzi tyrosyl tRNA synthetase (TcYRS) _High Tyrosine SOP; type: functional; details: 30 µM; further: in the data most compounds retested in dose-response had high values
T4 sequence (whole entry): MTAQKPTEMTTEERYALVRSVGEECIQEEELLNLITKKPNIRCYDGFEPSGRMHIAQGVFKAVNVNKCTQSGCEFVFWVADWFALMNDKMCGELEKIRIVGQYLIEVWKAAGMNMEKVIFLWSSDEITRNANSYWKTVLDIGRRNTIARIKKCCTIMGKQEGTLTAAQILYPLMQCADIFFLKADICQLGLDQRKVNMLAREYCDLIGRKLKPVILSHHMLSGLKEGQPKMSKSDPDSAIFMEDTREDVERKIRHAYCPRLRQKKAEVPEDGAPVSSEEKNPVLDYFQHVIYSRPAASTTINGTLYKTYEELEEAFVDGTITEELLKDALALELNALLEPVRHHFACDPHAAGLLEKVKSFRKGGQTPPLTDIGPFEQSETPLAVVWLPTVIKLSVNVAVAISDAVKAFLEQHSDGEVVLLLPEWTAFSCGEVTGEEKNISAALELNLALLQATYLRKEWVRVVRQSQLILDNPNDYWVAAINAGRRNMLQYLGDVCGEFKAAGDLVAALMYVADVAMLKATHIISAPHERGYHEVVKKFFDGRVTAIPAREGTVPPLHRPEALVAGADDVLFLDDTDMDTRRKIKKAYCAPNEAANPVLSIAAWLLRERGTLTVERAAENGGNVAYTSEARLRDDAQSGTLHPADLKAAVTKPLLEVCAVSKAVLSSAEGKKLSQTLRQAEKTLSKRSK

[8] = molecular target: T4, Tyrosyl-tRNA synthetase, putative (Trypanosoma cruzi (strain CL Brener)); experiment: Trypanosoma cruzi tyrosyl tRNA synthetase (TcYRS) SOP; type: functional; details: 30 µM
[9] = molecular target: Chromo domain-containing protein 1 (Saccharomyces cerevisiae (strain ATCC 204508 / S288c) (Baker's yeast)) (UniProt P32657); experiment: ScCHD-1 Enzyme Inhibition Assay; type: functional; details: 30 µM; further: in the data most compounds retested in dose-response had high values
Sequence of Chromo domain-containing protein 1 (Saccharomyces cerevisiae (strain ATCC 204508 / S288c) (Baker's yeast)) (P32657 whole entry, the tested form may be a part): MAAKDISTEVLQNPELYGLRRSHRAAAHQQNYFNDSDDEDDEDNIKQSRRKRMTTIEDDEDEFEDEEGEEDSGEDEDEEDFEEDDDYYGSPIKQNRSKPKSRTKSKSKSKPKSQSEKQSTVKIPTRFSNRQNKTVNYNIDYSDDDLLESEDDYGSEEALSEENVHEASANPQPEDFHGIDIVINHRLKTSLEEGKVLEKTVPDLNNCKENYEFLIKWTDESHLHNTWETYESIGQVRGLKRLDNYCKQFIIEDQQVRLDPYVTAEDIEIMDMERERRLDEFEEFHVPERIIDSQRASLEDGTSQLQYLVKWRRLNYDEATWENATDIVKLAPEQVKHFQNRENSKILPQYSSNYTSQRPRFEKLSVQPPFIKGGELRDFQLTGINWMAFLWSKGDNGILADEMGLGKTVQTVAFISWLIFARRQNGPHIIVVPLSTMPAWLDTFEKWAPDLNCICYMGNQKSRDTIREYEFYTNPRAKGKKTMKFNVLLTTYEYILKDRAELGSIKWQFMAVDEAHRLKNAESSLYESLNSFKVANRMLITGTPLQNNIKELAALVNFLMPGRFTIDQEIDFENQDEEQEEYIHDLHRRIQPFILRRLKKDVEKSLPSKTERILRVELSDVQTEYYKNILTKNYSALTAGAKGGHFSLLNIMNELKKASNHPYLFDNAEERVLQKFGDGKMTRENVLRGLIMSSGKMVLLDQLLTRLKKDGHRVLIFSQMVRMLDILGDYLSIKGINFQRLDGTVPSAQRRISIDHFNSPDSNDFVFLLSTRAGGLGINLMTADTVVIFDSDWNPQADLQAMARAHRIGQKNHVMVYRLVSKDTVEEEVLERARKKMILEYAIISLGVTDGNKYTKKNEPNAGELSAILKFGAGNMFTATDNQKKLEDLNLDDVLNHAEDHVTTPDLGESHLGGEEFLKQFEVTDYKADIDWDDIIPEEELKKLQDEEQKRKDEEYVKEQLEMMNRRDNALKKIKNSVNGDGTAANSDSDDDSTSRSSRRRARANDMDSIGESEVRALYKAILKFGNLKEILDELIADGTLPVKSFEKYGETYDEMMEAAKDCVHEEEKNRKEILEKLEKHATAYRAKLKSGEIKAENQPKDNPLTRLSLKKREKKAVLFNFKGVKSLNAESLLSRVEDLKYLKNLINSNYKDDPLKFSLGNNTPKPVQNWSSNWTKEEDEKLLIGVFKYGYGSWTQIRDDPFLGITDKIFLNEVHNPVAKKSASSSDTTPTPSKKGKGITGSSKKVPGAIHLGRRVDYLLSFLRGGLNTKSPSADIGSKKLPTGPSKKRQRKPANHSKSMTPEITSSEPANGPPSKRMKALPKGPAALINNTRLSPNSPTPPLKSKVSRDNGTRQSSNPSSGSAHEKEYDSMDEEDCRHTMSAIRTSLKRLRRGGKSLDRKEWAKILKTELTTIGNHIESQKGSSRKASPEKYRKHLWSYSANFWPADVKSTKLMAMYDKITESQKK

Sequence of Protein translocase subunit SecA (Escherichia coli (strain K12)) (P10408 whole entry): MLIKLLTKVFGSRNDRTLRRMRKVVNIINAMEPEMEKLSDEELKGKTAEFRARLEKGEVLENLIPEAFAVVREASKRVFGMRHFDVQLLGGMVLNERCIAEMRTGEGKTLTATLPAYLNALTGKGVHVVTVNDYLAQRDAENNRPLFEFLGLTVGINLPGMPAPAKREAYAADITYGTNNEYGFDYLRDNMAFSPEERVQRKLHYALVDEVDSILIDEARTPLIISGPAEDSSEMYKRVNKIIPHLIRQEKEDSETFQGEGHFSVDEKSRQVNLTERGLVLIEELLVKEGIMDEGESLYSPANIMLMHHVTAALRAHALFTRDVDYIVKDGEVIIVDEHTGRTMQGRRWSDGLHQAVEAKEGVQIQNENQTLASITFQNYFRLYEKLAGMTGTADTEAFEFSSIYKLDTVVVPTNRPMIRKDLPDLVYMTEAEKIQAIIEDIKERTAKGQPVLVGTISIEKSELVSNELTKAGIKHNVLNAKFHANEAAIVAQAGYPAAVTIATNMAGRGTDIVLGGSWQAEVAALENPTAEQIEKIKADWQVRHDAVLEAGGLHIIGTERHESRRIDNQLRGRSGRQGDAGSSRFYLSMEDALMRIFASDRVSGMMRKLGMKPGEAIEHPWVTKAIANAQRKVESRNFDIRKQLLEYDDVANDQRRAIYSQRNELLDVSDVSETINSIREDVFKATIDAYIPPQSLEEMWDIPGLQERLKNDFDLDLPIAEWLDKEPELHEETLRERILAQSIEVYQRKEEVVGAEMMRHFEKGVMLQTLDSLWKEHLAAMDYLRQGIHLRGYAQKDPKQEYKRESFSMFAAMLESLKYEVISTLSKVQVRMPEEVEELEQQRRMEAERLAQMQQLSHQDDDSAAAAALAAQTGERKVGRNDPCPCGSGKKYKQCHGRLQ

| SMILES | Percent Effect [1] | Percent Effect [2] | Percent Effect [3] | Percent Effect [4] | Percent Effect (Trypanosoma cruzi) | Percent Effect [5] | Percent Effect [6] | Percent Effect (Homo sapiens) | Percent Effect [7] | Percent Effect [8] | Percent Effect [9] |
| --- | --- | --- | --- | --- | --- | --- | --- | --- | --- | --- | --- |
| Cc1nn(C)c(N2CCOCC2)c1CNCc1ccnc(N(C)C)c1 | -1.81% | 10.4% | -5.9% | -0.165% | -2.64% | 0.21% | 10.6% | 25.3% | 3.81% | 14.1% | -2.85% |
| Cc1noc(C)c1CN1CC[C@H]2OCC[C@@H](C(=O)N3CCCO3)[C@@H]2C1 | -8.03% | 16% | -5.74% | -1.2% | 5.02% | -43.5% | 14.7% | -8.37% | -1.04% | 2.5% | -6.96% |
| Cc1cc(C(F)(F)F)nn1C(C)C(=O)Nc1ccncc1 (configuration not stated) | -1.07% | 25.3% | -4.73% | -5.25% | -0.982% | -12.2% | 8.87% | 13.8% | 2.12% | 12.8% | -9.26% |
| Cn1nnc2c1C(COCC1CC1)CN(C(=O)Cc1ccsc1)C2 (configuration not stated) | -5.15% | 23.4% | -3.67% | 0.591% | 4.63% | -3.23% | 9.57% | 4.27% | -1.06% | 14.1% | -12.5% |
| CC(=O)NCc1ccc(C(=O)N2CCCC2c2cnn(C)c2)o1 (configuration not stated) | -4.23% | -2.63% | -0.621% | 3.5% | -0.467% | 3.24% | 6.51% | -0.0723% | -0.493% | -1.24% | 2.06% |
| COc1ccc(C(=O)NCCc2nnc3ccccn23)c(OC)c1 | -6.68% | 5.2% | 5.94% | -6.61% | -7.93% | -3.16% | 13.5% | 13% | 0% | 2.35% | -16.9% |
| N#Cc1ncn(CCC(=O)Nc2c(Cl)cccc2Cl)n1 | -1.01% | 2.74% | -1.08% | 6.16% | 1.59% | -24.8% | 19.6% | -3.99% | 11.5% | 21% | -3.19% |
| COc1cccc2c1OCC(NC(=O)NCc1cccs1)C2 (configuration not stated) | -7.48% | 15.8% | 0.286% | 9.16% | 0.876% | -2.37% | 9.11% | 5.73% | 4.25% | 13% | -6.35% |
| O=C(CN(Cc1ccccc1)CC1CCOCC1)NC(=O)NC1CC1 | -9.18% | 0% | 0.0982% | -1.54% | -4.96% | -4.39% | 3% | -3.5% | 1.04% | -3.7% | 1.29% |
| Cn1cnnc1C1CCN(C(=O)CCCOc2ccccc2F)CC1 | -5.06% | 10.4% | -2% | 4.13% | -7.87% | 4.98% | 2.53% | 14.2% | 3.88% | 7.32% | -2.08% |
| CCc1nnc2n1CCN(Cc1csc(-c3cnn(C)c3)n1)C2 | -3.51% | 12.5% | -7.81% | 3.08% | -3.79% | -2.21% | 18.6% | -7.26% | 5.26% | 0% | 0.402% |
| CC(C)(CNC(=O)OC(C)(C)C)NC(=O)C1CC(=O)N(C2CC2)C1 (configuration not stated) | -7.68% | -2.7% | -1.58% | -8.17% | -8.11% | -1.24% | 7.3% | 20.6% | -2.15% | 3.7% | -4.06% |
| CCN1CCC(CNCc2cc(OC)ccc2OC)C1 (configuration not stated) | -3.32% | 0% | -0.832% | -3.34% | -5.66% | 0.417% | 6.17% | 0.331% | 0.99% | 1.22% | -0.855% |
| Cc1cc(C)n(CC2CCCCN2CC(=O)Nc2nncs2)n1 (configuration not stated) | -3.75% | 8% | -5.11% | 15% | 7.69% | 14.6% | 0.349% | 13.2% | 6.01% | 16.1% | -8.51% |
| COc1ccc(C(=O)NCC(c2cccn2C)N2CCCC2)c(OC)c1 (configuration not stated) | -5.97% | 13% | -5.29% | -1.12% | 1.08% | -1.94% | 18.3% | -21.8% | 6.35% | 11.5% | -8.35% |
| CC(C)(CO)NC(=O)C1CCC(=O)N(Cc2ccc(Cl)cc2)C1 (configuration not stated) | -3.58% | 1.39% | 10.2% | 1.15% | -1.26% | -3.09% | 2.81% | -9.87% | -3.16% | 0% | 0.1% |
| Cc1ccc(Cc2cnc(NC(=O)C3CNC(=O)N3)s2)cc1F (configuration not stated) | -2.83% | 8.86% | 4.79% | 5.91% | 0.308% | 1.5% | 16.6% | -4.36% | -3.12% | 17.7% | -8.88% |
| O=S(=O)(Cc1ccccc1)N1CCCn2cnc(CN3CCCC3)c2C1 | -3.85% | 8% | 20.1% | -0.361% | -4.44% | -57.5% | 5.3% | -10% | 6.25% | -7.5% | -6.67% |
| O=C(N[C@@H]1CN(c2ncccn2)[C@@H]2CCCO[C@@H]21)c1cnccn1 | -3.44% | 2.67% | 2.76% | 2.22% | 0.772% | -38.9% | 9.91% | -16.7% | 6.25% | 20% | -7.55% |
| O=C(c1ccc(F)c(F)c1)N1CCCSCC1CN1CCCC1 (configuration not stated) | -3.82% | 0% | 4.53% | -1.26% | 2.86% | -0.645% | 8.7% | -1.06% | 7.41% | 16.7% | -8.34% |
| CC(C#N)CSc1ccccc1NCC(=O)NCc1ccccc1 (configuration not stated) | -3.57% | -8.22% | 11.4% | 8.76% | 5.49% | 14.1% | 11.7% | 19.4% | -2.15% | -5% | -1.42% |
| O=C(Nc1ccc(F)cc1)N1C[C@H]2CC[C@@H]1CN(Cc1cccnc1)C2 | -3.11% | 11% | 4.71% | -2.61% | -2.15% | 4.54% | 13.3% | 9.03% | 10.8% | 20% | -5.73% |
